# PRMT1 FP inh – inhibitors of human PRMT1; recombinant PRMT1, activity-based probe fluorescence polarization; inhibition, % at 2.79 µM; hit rate 1.3% among 370,000; AID 652257;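 active means inhibition above about 21% made by adding two undisclosed values, limit read from the data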
# ABHD5-PLIN5 inh – inhibitors of human ABHD5-perilipin-5 interaction. Split G. princeps luciferase complementation, luminescence, 4 h. inhibition, % at 4 µM. hit rate 0.78% among 360,000;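 active means inhibition above the mean inhibition across every tested compound plus 3 SD, cut at about 22% in these data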;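 further: 0% = DMSO only wells and the 100% control is not disclosed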
# Exocytosis inh – blocks lytic granule exocytosis. TALL-104 LAMP-1 surface exposure, flow cytometry; cells stimulated with thapsigargin and PMA. inhibition, % at 10 µM. hit rate 0.66% among 360,000. AID 651702;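 active means inhibition above about 55%, limit read from the data; inconclusive means no clear call, values can overlap the other calls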
# NOD2 RIPK2 PPI – blocks binding of human NOD2 to RIPK2. inhibition, % at 4.98 µM. hit rate 0.38% among 360,000. CHO BLA complementation NOD2-RIPK2, CCF4 ratio. AID 624267. O43353; in the data active means inhibition above about 21%;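 further: 0% = vehicle only and 100% = reference blocker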
# Target sequence (O43353 whole entry, looked up): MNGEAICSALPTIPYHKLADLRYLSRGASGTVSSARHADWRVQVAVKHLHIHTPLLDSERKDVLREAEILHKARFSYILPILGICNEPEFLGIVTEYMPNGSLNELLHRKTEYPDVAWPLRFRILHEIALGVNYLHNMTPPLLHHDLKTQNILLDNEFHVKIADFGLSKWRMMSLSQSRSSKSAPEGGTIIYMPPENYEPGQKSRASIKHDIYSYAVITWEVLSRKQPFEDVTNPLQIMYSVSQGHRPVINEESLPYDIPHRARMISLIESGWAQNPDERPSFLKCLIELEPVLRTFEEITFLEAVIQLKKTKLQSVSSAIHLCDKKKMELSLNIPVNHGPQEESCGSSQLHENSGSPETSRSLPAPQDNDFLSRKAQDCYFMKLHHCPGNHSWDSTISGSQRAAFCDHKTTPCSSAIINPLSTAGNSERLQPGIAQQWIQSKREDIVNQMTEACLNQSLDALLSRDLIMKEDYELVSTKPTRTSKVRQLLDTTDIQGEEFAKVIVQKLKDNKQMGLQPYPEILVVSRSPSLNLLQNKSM
# TLR9-MyD88 inh – TLR9-MyD88 interaction inhibition | Q9NR96+Q99836 | CHO BLA complementation TLR9-MyD88, CCF4 FRET ratio | inhibition, % at 4.98 µM | hit rate 0.21% among 340,000 | AID 504734;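 active means inhibition above the mean over all tested compounds plus 3 SD, cut at about 21% in these data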;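 further: 0% = DMSO only wells and 100% = clavulanate BLA inhibitor control wells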
# TLR4-MyD88 BLA – inhibitors of human TLR4-MyD88 binding; O00206+Q99836; HeLa CL3-4 TLR4/MyD88 BLA complementation, FRET ratio; inhibition, % at 8.4 µM; hit rate 0.18% among 200,000; in the data active means inhibition above about 25%;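 further: 0% = vehicle and 100% = reference inhibitor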
# NOD2-RIPK2 conf – confirmation of human NOD2-RIPK2 interaction inhibitors; CHO cells, NOD2-RIPK2 BLA complementation, CCF4 FRET; shares compounds with NOD2 RIPK2 PPI; inhibition, % at 4.98 µM; hit rate 70% among 1,200;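 active means mean inhibition across replicates above a set limit taken from the earlier primary screen, cut at about 21% in these data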;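 further: 0% = DMSO-only wells and the high end = clavulanate BLA-blocked wells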
# NOD2 BLA counter – counter-screen for NOD2-RIPK2 interaction inhibitors: BLA reporter; shares compounds with NOD2 RIPK2 PPI; CHO BLA reporter, CCF4 FRET ratio, counterscreen; inhibition, % at 4.98 µM; hit rate 57% among 1,200;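 active means mean inhibition above the low-control mean inhibition plus three low-control SD, cut at about 11% in these data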;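 further: 0% = DMSO only wells and 100% = clavulanate high control wells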
# The depositor's hits bear a star; ? = inconclusive; nt = no result given. An excerpt weighted towards active compounds, which were near 2.6% of everything screened.
SMILES,PRMT1 FP inh,ABHD5-PLIN5 inh,Exocytosis inh,NOD2 RIPK2 PPI,TLR9-MyD88 inh,TLR4-MyD88 BLA,NOD2-RIPK2 conf,NOD2 BLA counter
N#C/C(C(=O)Nc1ccc(Cl)cc1)=C(/S)Nc1ccccc1,90.5*,-12.4,30.6,25.9*,7.2,nt,24.1*,1.6
N#CC(=C1C=CC(=NO)C(Cl)=C1)c1ccccc1,8.1,1.2,1.9,32.4*,nt,nt,39.4*,14.5*
CC(C)(C)c1ccc(/C=C2\Oc3cc(O)ccc3C2=O)cc1,0.1,0.8,-26.6,23.9*,20.6,nt,26.8*,44.9*
Cc1cccc(NS(=O)(=O)c2cc([N+](=O)[O-])ccc2C)n1,1.8,-7.3,-2.5,42.4*,9.9,6.5,-2.5,-4.6
COC(=O)C1=C(C)N(C)C(=NCc2cccc(C(F)(F)F)c2)NC1c1cccc(F)c1 (stereo not given),-0.2,nt,nt,nt,nt,nt,nt,nt
O=[N+]([O-])c1cc(S(=O)(=O)Oc2ccccc2)ccc1Cl,0.6,3.6,80.2*,57.8*,15.8,nt,15.9,0.6
COc1ccc(C(OC(=O)c2cccs2)C(=O)NCC2CCCO2)cc1 (stereo not given),-1.3,1.8,1.1,-5.8,8.7,6.3,nt,nt
CCc1ccc(NC(=O)Cn2c(=O)c3cccn3c3ccccc32)cc1,-1.6,-2.7,-0.9,22.2*,-2.0,nt,10.6,-2.2
Cc1ccc(S(=O)(=O)/N=C2/NC(=O)/C(=C\c3ccccc3)S2)cc1,0.4,9.1,0.9,-13.8,-11.2,nt,nt,nt
CN1C(=O)CC(Sc2ccccc2C(=O)O)C1=O (stereo not given),6.9,2.6,3.0,-6.4,-1.1,-12.9,nt,nt
O=S(=O)(c1cccs1)N1CCCCC1,-3.0,-7.7,-14.2,-1.9,3.8,nt,nt,nt
CC1(C)Cc2ccccc2C(NNC(=O)c2ccc(Br)o2)=N1,1.1,-3.9,-5.9,-10.2,-7.2,nt,nt,nt
CCOc1ccc(-c2cc(N)n(S(=O)(=O)c3cccc4nsnc34)n2)cc1,-3.2,1.2,?,21.6*,-0.8,nt,-5.1,-5.4
CCOC(=O)C1CCCCN1C(=O)c1ccc2nc(Cc3ccc(OC)cc3)oc2c1 (stereo not given),5.8,4.8,3.3,-2.3,-9.2,nt,nt,nt
CCCCn1c(N)c(N(Cc2ccccc2OC)C(=O)CN2C(=O)NC3(CCCC3)C2=O)c(=O)[nH]c1=O,-1.3,-10.4,3.2,1.4,-0.3,nt,nt,nt
O=S1(=O)N[C@H](Cc2ccccc2)COc2cc(N3CCOCC3)ccc21,1.9,nt,nt,nt,nt,nt,nt,nt
Cc1ccc(C(=O)c2sc3nsc(C)c3c2N)cc1,8.1,-8.8,-6.9,24.2*,16.6,4.9,23.1*,25.6*
O=C(/C=C/c1ccc(O)c([N+](=O)[O-])c1)c1ccc2ccccc2c1,-2.0,14.0,-4.1,-9.3,-1.8,nt,nt,nt
COC(=O)C1=C(C)N(Cc2ccc(C(F)(F)F)cc2)C(=NCC2CC2)NC1c1cccc(Cl)c1 (stereo not given),-2.8,nt,nt,nt,nt,nt,nt,nt
c1ccc(-c2nc3ccccc3nc2-c2ccc(CN3CCC4(CC3)CNc3ccccc34)cc2)cc1,-1.2,nt,nt,nt,nt,nt,nt,nt
Cc1ccc(Sc2ccc([N+](=O)[O-])cc2[N+](=O)[O-])nc1,1.4,-0.3,-2.9,-6.5,-12.4,-13.6,nt,nt
CCOc1ccccc1C(=O)NCC(=O)NCC(C)(C)N1CCOCC1,-2.1,0.3,8.0,28.9*,-10.9,nt,-3.7,-1.7
O=S(=O)(c1cnc(Cl)c(Br)c1)N1CCc2ccccc21,-0.1,-1.8,0.4,26.7*,11.6,nt,34.6*,5.1
C[C@@H]1CCN(C2CC2)S(=O)(=O)c2c(cccc2N2CCC[C@@H]2CO)O1,-3.7,nt,nt,nt,nt,nt,nt,nt
CCOC(=O)N[C@@H](Cc1cccnc1)C(=O)N1CCC[C@H]1C(=O)NCCc1ccccc1Cl,-0.2,nt,nt,nt,nt,nt,nt,nt
SMILES,PRMT1 FP inh,ABHD5-PLIN5 inh,Exocytosis inh,NOD2 RIPK2 PPI,TLR9-MyD88 inh,TLR4-MyD88 BLA,NOD2-RIPK2 conf,NOD2 BLA counter
Cc1cccc(C(=O)Nc2ccc(C(=O)/C=C/c3ccncc3)cc2)c1,17.0,91.3*,40.5,56.2*,8.6,nt,76.4*,1.9
Cc1cc(Br)c2nc(-c3ccc(Cl)cc3)c(Cc3cccc(Cl)c3)n2c1,2.6,nt,nt,nt,nt,nt,nt,nt
COc1ccc2[nH]c(C)c(CCN(Cc3cccs3)C(=S)Nc3ccc(F)cc3)c2c1,nt,-5.4,-3.2,10.8,3.8,0.7,nt,nt
Cc1c(Cl)cccc1NC(=S)NCc1ccc(Cl)cc1,-2.1,-7.0,-0.2,21.7*,-12.7,1.3,-5.9,-3.4
COC(=O)C1=C(C)N(Cc2ccccc2)C(=S)NC1c1ccc(Br)cc1 (stereo not given),10.5,nt,nt,nt,nt,nt,nt,nt
Cc1ccc(C(=O)COC(=O)CNC(=O)CNC(=O)c2ccc(C)cc2)cc1,-3.3,1.7,-1.3,-7.2,4.5,-4.7,nt,nt
CCCCCCCN1CCC(=O)N([C@H](CO)Cc2ccccc2)CC1,-1.0,1.2,3.6,3.1,5.5,nt,nt,nt
Cc1cccc(C)c1NC(=O)C(c1ccccc1)n1c(=O)c(-c2cc3ccccc3[nH]2)nc2ccccc21 (stereo not given),-3.0,0.3,0.1,46.6*,nt,nt,45.3*,67.7*
COc1cc(/C=C2/C(=N)N3C(=NC2=O)SN=C3S(C)(=O)=O)ccc1OS(=O)(=O)c1ccc(C)cc1,-3.5,-12.8,0.1,22.9*,9.2,nt,-1.7,-8.9
COc1cccc(C(=O)N[C@H](C(=O)N2CCC[C@H]2C(=O)NCCc2ccccc2Cl)C2CCCCC2)c1,2.7,nt,nt,nt,nt,nt,nt,nt
Cc1ccc(S(=O)(=O)N2C(=O)C(C)SC2=Nc2ccccc2)cc1 (stereo not given),1.1,-7.4,6.1,41.0*,1.9,-1.3,-3.7,-0.5
O=[N+]([O-])c1cc(S(=O)(=O)N2CCCCCC2)ccc1F,-1.2,4.0,1.4,29.7*,18.4,12.3,54.0*,4.3
O=C(Nc1cccc([N+](=O)[O-])c1)c1ccc(-c2ccccc2)cc1,-0.8,-6.0,-4.8,34.0*,4.2,16.5,6.5,2.9
O=C(N/N=C/c1[nH]c2ccccc2c1Cl)c1cccc(Br)c1,-0.9,-5.2,7.1,24.2*,nt,nt,11.5,31.4*
O=C(/C(=C/c1ccncc1)n1ccnc1)c1ccc(Cl)cc1Cl,-0.7,nt,nt,nt,nt,nt,nt,nt
O=C1C(Cl)=C(Nc2ccc3cn[nH]c3c2)C(=O)c2ccccc21,43.3*,28.9*,14.8,90.6*,3.2,nt,79.0*,28.5*

# High-throughput results from PubChem.
